According to the supplement of paper PMC12494721:
Structures can show the parent of a compound that is named as a salt.

Tests used:
Conditions in all cases: incubation time: 27 h, anaerobic, 37 °C;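 for the amine columns active = adjusted P below 0.05 in both replicates with a change the same way and a mean fold change under 0.8 or over 1.25; inactive = the rest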
[1] = test system: Clostridium sporogenes DSM 1664; test: growth (OD595) fold change vs plate DMSO controls (fold change (ratio)); higher = more growth
Method in brief: (§1)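 Anaerobic 27 h, 37 °C mGAM 96-well cultures were shaken, then read for absorbance at 595 nm. Values were blank-subtracted and corrected for compound background using 20 µM compound solutions in water. A calibration factor of 5 converted them to OD. Growth is the fold change versus the median of plate DMSO controls. Fold changes above 1.5 were set to NA, and values are the mean of 2 biological replicates.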

Escherichia coli IAI1 [2] = test: as above
Method in brief: as §1

[3] = test system: Klebsiella aerogenes DSM 30053; test: as above
Method in brief: as §1

[4] = test system: Ruminococcus gnavus DSM 108212; test: as above
Method in brief: as §1

[5] = test system: Klebsiella aerogenes DSM 30053; test: fold change of Histamine concentration vs plate DMSO controls (fold change (ratio)); higher = more amine produced, active = hit call of the paper (significant change in both replicates, either direction)
Method in brief: (§2)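 Using LC–triple-quadrupole MS with dynamic MRM, amines were quantified against external calibration curves and corrected for drift within each batch. Samples were whole anaerobic mGAM cultures of four gut strains, grown 27 h at 37 °C from OD 0.1 before 1:1 dilution, extracted with cold acetonitrile/methanol containing 0.1% formic acid and centrifuged. Compounds were present at 20 µM final (sweeteners at 50 µM final). The numbers are fold changes versus plate DMSO controls, each the mean of 2 biological replicates.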

[6] = test system: Clostridium sporogenes DSM 1664; test: fold change of Tryptamine concentration vs plate DMSO controls (fold change (ratio)); higher = more amine produced, active = hit call of the paper (significant change in both replicates, either direction)
Method in brief: as §2

[7] = test system: Ruminococcus gnavus DSM 108212; test: as above
Method in brief: as §2

Escherichia coli IAI1 [8] = test: fold change of Putrescine concentration vs plate DMSO controls (fold change (ratio)); higher = more amine produced, active = hit call of the paper (significant change in both replicates, either direction)
Method in brief: as §2

[9] = test system: Klebsiella aerogenes DSM 30053; test: as above
Method in brief: as §2

Escherichia coli IAI1 [10] = test: fold change of Cadaverine concentration vs plate DMSO controls (fold change (ratio)); higher = more amine produced, active = hit call of the paper (significant change in both replicates, either direction)
Method in brief: as §2

[11] = test system: Klebsiella aerogenes DSM 30053; test: as above
Method in brief: as §2

[12] = test system: Ruminococcus gnavus DSM 108212; test: fold change of 2-Phenylethylamine concentration vs plate DMSO controls (fold change (ratio)); higher = more amine produced, active = hit call of the paper (significant change in both replicates, either direction)
Method in brief: as §2

SMILES | growth [1] | growth (Escherichia coli IAI1 [2]) | growth [3] | growth [4] | fold change of Histamine concentration [5] | fold change of Tryptamine concentration [6] | fold change of Tryptamine concentration [7] | fold change of Putrescine concentration (Escherichia coli IAI1 [8]) | fold change of Putrescine concentration [9] | fold change of Cadaverine concentration (Escherichia coli IAI1 [10]) | fold change of Cadaverine concentration [11] | fold change of 2-Phenylethylamine concentration [12]
CN(C)c1ccc(O)c2c1C[C@H]1C[C@H]3[C@H](N(C)C)C(=O)C(C(N)=O)=C(O)[C@@]3(O)C(=O)C1=C2O [Minocycline hydrochloride] (20 µM) | 0.0113 | 0.0671 | 0.394 | 0.158 | 0.996 (inactive) | 0.0198 (active) | 0.14 (active) | 0.287 (active) | 0.866 (inactive) | 0.278 (active) | 0.681 (active) | 0.142 (active)
N[C@@H](Cc1cc(I)c(Oc2ccc(O)c(I)c2)c(I)c1)C(=O)O [Liothyronine] (20 µM) | 0.986 | 0.992 | 1.03 | 1.09 | 0.981 (inactive) | 0.991 (inactive) | 0.88 (inactive) | 0.906 (inactive) | 0.99 (inactive) | 1.02 (inactive) | 0.993 (inactive) | 0.88 (inactive)
O=C1Nc2ccc(Cl)cc2[C@@](C#CC2CC2)(C(F)(F)F)O1 [Efavirenz] (20 µM) | 1.25 | 1.01 | 1.02 | 1.22 | 0.986 (inactive) | 1.02 (inactive) | 0.936 (inactive) | 1.04 (inactive) | 0.985 (inactive) | 1.02 (inactive) | 0.997 (inactive) | 0.935 (inactive)
COc1cc(N)c(Cl)cc1C(=O)NC1CCN(Cc2ccccc2)CC1 [Clebopride maleate] (20 µM) | 1.05 | 0.95 | 0.981 | 0.875 | 1 (inactive) | 1.01 (inactive) | 0.985 (inactive) | 0.926 (inactive) | 0.976 (inactive) | 0.984 (inactive) | 0.999 (inactive) | 0.985 (inactive)
NCC[C@H](O)C(=O)N[C@@H]1C[C@H](N)[C@@H](O[C@H]2O[C@H](CN)[C@@H](O)[C@H](O)[C@H]2O)[C@H](O)[C@H]1O[C@H]1O[C@H](CO)[C@@H](O)[C@H](N)[C@H]1O [Amikacin hydrate] (20 µM) | 0.793 | 0.983 | 0.78 | 0.735 | 0.601 (active) | 0.812 (inactive) | 0.911 (inactive) | 1 (inactive) | 0.992 (inactive) | 0.922 (inactive) | 0.982 (inactive) | 0.972 (inactive)
N#C/C(=C1/SCC(c2ccccc2Cl)S1)n1ccnc1 (stereo not given) [Lanoconazole] (20 µM) | 0.991 | 0.983 | 1 | 1.1 | 0.945 (inactive) | 0.98 (inactive) | 0.982 (inactive) | 1.04 (inactive) | 1.01 (inactive) | 1.01 (inactive) | 1 (inactive) | 0.949 (inactive)
CC(C)(C)NC(=O)[C@H]1CC[C@H]2[C@@H]3CC[C@H]4NC(=O)C=C[C@]4(C)[C@H]3CC[C@]12C [Finasteride] (20 µM) | 1.18 | 0.998 | 1.05 | 1.24 | 0.977 (inactive) | 0.973 (inactive) | 1.06 (inactive) | 0.983 (inactive) | 0.982 (inactive) | 0.913 (inactive) | 1.01 (inactive) | 1.12 (inactive)
Cc1cc(=O)n(-c2ccccc2)n1C [Antipyrine] (20 µM) | 1.04 | 0.959 | 1.03 | 0.869 | 0.98 (inactive) | 1.03 (inactive) | 1.01 (inactive) | 0.999 (inactive) | 1 (inactive) | 1.01 (inactive) | 0.999 (inactive) | 1.02 (inactive)
O=C1NCC2(CCN(CCc3ccccc3)CC2)O1 [Fenspiride hydrochloride] (20 µM) | 1.08 | 0.982 | 1.05 | 1.03 | 0.89 (inactive) | 1.02 (inactive) | 1.03 (inactive) | 0.98 (inactive) | 0.973 (inactive) | 0.994 (inactive) | 1.02 (inactive) | 0.988 (inactive)
COC(=O)C1=C(C)NC(C)=C(C(=O)O[C@H]2CCN(Cc3ccccc3)C2)[C@H]1c1cccc([N+](=O)[O-])c1 [Barnidipine Hydrochloride] (20 µM) | 0.993 | 1.08 | 0.991 | 1.06 | 1.01 (inactive) | 0.969 (inactive) | 0.992 (inactive) | 0.989 (inactive) | 0.999 (inactive) | 1.02 (inactive) | 1.01 (inactive) | 0.944 (inactive)
Oc1ccccc1O [Catechol] (20 µM) | 1.11 | 1.01 | 0.966 | 0.98 | 1 (inactive) | 0.972 (inactive) | 0.979 (inactive) | 1.02 (inactive) | 1.01 (inactive) | 1.16 (inactive) | 0.978 (inactive) | 0.971 (inactive)
COC(=O)C1=C(C)NC(C)=C(C(=O)OCCN2CCN(C(c3ccccc3)c3ccccc3)CC2)C1c1cccc([N+](=O)[O-])c1 (stereo not given) [Manidipine Dihydrochloride] (20 µM) | 0.816 | 1.01 | 1 | 0.934 | 1 (inactive) | 0.799 (inactive) | 0.848 (inactive) | 0.983 (inactive) | 1 (inactive) | 1.01 (inactive) | 0.997 (inactive) | 0.9 (inactive)
O=C(c1ccc(F)cc1)C1CCN(CCn2c(=O)[nH]c3ccccc3c2=O)CC1 [Ketanserin tartrate hydrate] (20 µM) | 1.21 | 0.974 | 1.02 | 1.06 | 1.05 (inactive) | 1.18 (inactive) | 1.01 (inactive) | 1.03 (inactive) | 1.02 (inactive) | 0.963 (inactive) | 1.02 (inactive) | 1.02 (inactive)
CCOc1ccc2nc3cc(N)ccc3c(N)c2c1 [Ethacridine lactate] (20 µM) | 0.937 | 0.981 | 0.974 | 0.954 | 0.985 (inactive) | 1.07 (inactive) | 0.856 (inactive) | 1.14 (inactive) | 1.01 (inactive) | 1.12 (inactive) | 0.993 (inactive) | 0.837 (inactive)
COc1ccc2[nH]c([S+]([O-])Cc3ncc(C)c(OC)c3C)nc2n1 (stereo not given) [Tenatoprazole] (20 µM) | 1 | 1.06 | 1.04 | 1.14 | 0.985 (inactive) | 1.03 (inactive) | 1.01 (inactive) | 1.06 (inactive) | 0.996 (inactive) | 0.977 (inactive) | 0.995 (inactive) | 1.01 (inactive)
Nc1ncnc2c1ncn2[C@@H]1O[C@H](COP(=O)(O)O)[C@@H](O)[C@H]1O [5'-Adenylic acid] (50 µM) | 0.902 | 0.983 | 1.04 | 1.03 | 0.938 (inactive) | 0.951 (inactive) | 1.01 (inactive) | 1.01 (inactive) | 1.03 (inactive) | 0.905 (inactive) | 1 (inactive) | 0.989 (inactive)
Nc1ncnc2c1ncn2C1OC(COP(=O)(O)O)C(O)C1O (stereo not given) [Adenosine 5'-monophosphate monohydrate] (20 µM) | 1.05 | 1.01 | 0.973 | 0.96 | 1.07 (inactive) | 1.01 (inactive) | 1.02 (inactive) | 1.04 (inactive) | 1.02 (inactive) | 0.991 (inactive) | 0.987 (inactive) | 1.01 (inactive)
Nc1nc2[nH]cnc2c(=S)[nH]1 [Tioguanine] (20 µM) | 1.3 | 0.969 | 1.09 | 0.899 | 1 (inactive) | 1.03 (inactive) | 1.01 (inactive) | 0.623 (active) | 0.987 (inactive) | 0.871 (inactive) | 0.998 (inactive) | 0.998 (inactive)
C[C@H]1[C@@H](O)O[C@@H]2O[C@@]3(C)CC[C@H]4[C@H](C)CC[C@@H]1[C@@]24OO3 [Artenimol] (20 µM) | 1.03 | 1.03 | 0.982 | 1.04 | 1.01 (inactive) | 0.991 (inactive) | 1.01 (inactive) | 1.02 (inactive) | 1.01 (inactive) | 1.02 (inactive) | 1.01 (inactive) | 0.965 (inactive)
C=CCOc1ccccc1OCC(O)CNC(C)C (stereo not given) [Oxprenolol hydrochloride] (20 µM) | 0.929 | 0.97 | 0.986 | 0.945 | 1.02 (inactive) | 1.08 (inactive) | 1.05 (inactive) | 1.01 (inactive) | 1 (inactive) | 1.02 (inactive) | 0.988 (inactive) | 1.04 (inactive)
C[N+]1(C)CCC(=C(c2ccccc2)c2ccccc2)CC1 [Diphemanil methylsulfate] (20 µM) | 1.04 | 1.02 | 1.07 | 0.984 | 0.94 (inactive) | 1.17 (inactive) | 1.01 (inactive) | 0.958 (inactive) | 0.962 (inactive) | 1.02 (inactive) | 1.02 (inactive) | 1.06 (inactive)
NC[C@@H]1O[C@H](O[C@H]2[C@@H](O)[C@H](O[C@@H]3[C@@H](O)[C@H](N)C[C@H](N)[C@H]3O[C@H]3O[C@H](CO)[C@@H](O)[C@H](O)[C@H]3N)O[C@@H]2CO)[C@H](N)[C@@H](O)[C@@H]1O [Paromomycin sulfate] (20 µM) | 1.06 | 0.996 | 0.975 | 0.984 | 0.994 (inactive) | 1.03 (inactive) | 0.999 (inactive) | 1.01 (inactive) | 1 (inactive) | 0.972 (inactive) | 0.981 (inactive) | 0.987 (inactive)
CC(=O)Oc1cc2c(s1)CCN(C(C(=O)C1CC1)c1ccccc1F)C2 (stereo not given) [Prasugrel] (20 µM) | 1.1 | 1.02 | 1 | 0.989 | 1 (inactive) | 0.957 (inactive) | 0.985 (inactive) | 0.983 (inactive) | 1.01 (inactive) | 1.03 (inactive) | 0.994 (inactive) | 0.965 (inactive)
CCCCCCCC/C=C\CCCCCCCCCCCC(=O)O [Erucic acid] (20 µM) | 0.975 | 1 | 1.04 | 1.06 | 1.02 (inactive) | 1.1 (inactive) | 0.851 (inactive) | 0.981 (inactive) | 1.01 (inactive) | 1.06 (inactive) | 0.99 (inactive) | 0.86 (inactive)
Cc1c(O)c(=O)n(-c2ccccc2)n1C [Antipyrine, 4-hydroxy] (20 µM) | 1.04 | 1.02 | 1.02 | 0.689 | 0.913 (inactive) | 0.985 (inactive) | 0.987 (inactive) | 1.01 (inactive) | 0.956 (inactive) | 0.973 (inactive) | 1.01 (inactive) | 0.932 (inactive)
